# From PubChem BioAssay
# esBAF inh: Bmi1 luciferase reporter increase in mESCs, primary screen, esBAF inhibitor project, mouse ES cells, Bmi1 luciferase knock-in, single point. 2% of 350,000 active. 24 h; 100% = twice the neutral-well signal. AID 602393, 2012. reporter increase, % at 12.5 µM; in the data active means activation above about 40%; inconclusive means no clear call, values can overlap the other calls;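 further: 0% = median of the plate's neutral control wells and 100% = double that signal; a rise in the Bmi1 reporter signal indicates esBAF inhibition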
# HSF-1 act: HSF-1 activators, primary screen, NIH3T3-HGL cells, MG132 stress, luminescence, single point. NIH3T3-HGL HSF-1 luciferase reporter, 8 h; 100% = twice DMSO control signal. activation, % at 9 µM. 1.7% of 300,000 active;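 active means mean replicate activation of at least 50% with a set share of replicates each reaching 50%; inconclusive means only one of those two conditions met; inactive means mean below 50% and too few replicates reaching it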;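 further: 0% = median of the neutral control wells and 100% = twice that signal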
# Wnt bcat act: Wnt/beta-catenin pathway activators, primary screen, cell-based, plate reader, single point | 1.2% of 300,000 active | Wnt/beta-catenin reporter cell assay, activator | activation, % at 9.35 µM; in the data active means activation above about 30%, passing the limit was not always enough; inconclusive means no clear call, values can overlap the other calls;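 further: 0% = neutral control wells and 100% = positive control wells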
# SMARCA2 act: SMARCA2 (BRM) function activators, primary screen, cell-based, luminescence, high throughput | MG213 cells, MMTV-luciferase reporter, dexamethasone, overnight | activation, % at 9.1 µM | 1% of 370,000 active; in the data active means activation above about 7.8%;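 further: 0% = vehicle wells and 100% = reference activator wells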
# HSF1 inhib: HSF1 inhibitors in luciferase reporter cells, primary screen, cell-based, NIH3T3, luminescence; AID 2098, 2009; 0.77% of 300,000 active; NIH3T3-HGL HSE-luciferase, MG132-induced, luminescence 8 h; active compounds read low; activity change, negative = inhibition, % at 7.5 µM (by protocol);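 active means more than half of replicate wells show activity change below -50%, luminescence cut by over half; inconclusive means some wells, but at most half, below -50%; inactive means no replicate well below -50%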;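 further: luciferase reports HSF-1 transcriptional activity via heat shock element; 0% = median of DMSO wells and -100% = zero luminescence signal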
# MITF act: activators of MITF-driven TRPM1 promoter reporter, primary screen, cell-based, SK-MEL-5, luciferase, single point; SK-MEL-5 TRPM1-promoter luciferase, 24 h; % of positive control, neutral wells = 0; activation, % at 12.5 µM; 0.75% of 300,000 active; AID 588334, 2011;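 active means mean activation of at least 80% with every replicate also reaching 80%; inconclusive means mean reaches 80% but some replicate falls short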;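 further: 0% = neutral control wells and 100% = parthenolide positive control wells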
# Active calls of the source: *; ? = inconclusive; . = no result given. Compounds with a hit are over-represented: about 4.3% of the library has one in this group of screens.
SMILES,esBAF inh,HSF-1 act,Wnt bcat act,SMARCA2 act,HSF1 inhib,MITF act
CCOc1ccc2nc(SCC3CC3(Cl)Cl)[nH]c2c1 (stereo not given),.,28,35*,5,20,.
COc1cc(OC)c2c(=O)c3c(C(=O)O)c(O)ccc3oc2c1,.,.,-4,-1,.,.
Cc1noc(C)c1NC(=O)Nc1ccc2c(c1)C(=O)N([C@H](C)CO)C[C@H](C)[C@H](CN(C)CC1CC1)O2,0,.,.,.,.,.
O=C(Nc1nc2ccccc2s1)NC1CCCCC1,.,23,42*,-2,-2,86*
CC(=O)c1sc(NC(=O)COc2ccccc2)nc1C,33,46,6,4,29,51
CC(C)(C)C(=O)Nc1ccc(-c2cc3cc(Cl)ccc3o2)cc1,.,-61,21,-7,-54*,13
Cc1ccnc(SCC(=O)c2ccc(Br)s2)n1,-1,15,.,2,7,42
Cc1c(C(=O)/C=C/c2ccccc2F)c2cc(O)ccc2n1C,57*,.,-4,2,.,.
O=C(Nc1ccc(N2CCCC2)cc1)c1cccc(Cl)c1Cl,85*,5,-1,2,0,.
FC(F)(F)c1ccccc1Cc1c(-c2cccc(Cl)c2)nc2ccc(Cl)cn12,56*,.,18,6,.,.
O=C(Nc1ccc2nsnc2c1)N1CCCCC1,19,0,10,6,-2,19
Cc1ccc(Oc2cnc3ccccc3n2)cc1,28,0,.,4,-12,109*
Cc1cc(OCc2cc(C(=O)NC(C)c3cnn(C)c3)no2)cc(C)c1Cl (stereo not given),72*,.,.,4,.,.
COc1cccc(NC(=O)COC(=O)c2nc3nccc(C)n3n2)c1,2,0,.,0,-8,-3
C[C@@H]1CCCCO[C@H](CN(C)C(=O)Nc2ccc3c(c2)OCO3)[C@H](C)CN([C@@H](C)CO)C(=O)c2cc(NS(=O)(=O)c3cn(C)cn3)ccc2O1,-7,.,.,.,.,.
CC(OC(=O)c1ccco1)C(=O)Nc1nc(-c2ccccc2)cs1 (stereo not given),48*,.,7,-1,.,89*
O=C(CCSc1ccc(Cl)cc1)N1CCOCC1,42*,8,25,1,3,.
COc1ccc(N=CC2=C(O)CC(C)(C)CC2=O)cc1,49*,15,.,7,16,32
CC(C)NC(=O)N(C)C[C@H]1OCCCC[C@H](C)Oc2ccc(NS(=O)(=O)c3cn(C)cn3)cc2C(=O)N([C@@H](C)CO)C[C@@H]1C,2,.,.,.,.,.
N=c1c2c(-c3ccccc3)c(-c3ccccc3)n(Cc3ccco3)c2ncn1CCCN1CCOCC1,.,102*,-1,6,49,1
O=C(Nc1ccccc1)N1CCc2ccccc2C1,44*,-6,54*,8,17,32
CC(C)(C)c1ccc(/C=C/C(=O)Nc2nncs2)cc1,26,26,26,0,14,89*
C/C(=N\NC(=O)CCc1ccc(S(=O)(=O)N2CCOCC2)cc1)c1ccc(Br)cc1,-13,61*,-2,-4,23,7
C[C@@H]1CN([C@@H](C)CO)C(=O)Cc2cc(NC(=O)Nc3ccc4c(c3)OCO4)ccc2O[C@H]1CN(C)C(=O)NC1CCCCC1,0,.,.,.,.,.
O=C(Nc1ccc(C(F)(F)F)cc1)N[C@@H]1CC[C@H](CCn2cc(C3(O)CCCC3)nn2)O[C@@H]1CO,-28,.,.,.,.,.
SMILES,esBAF inh,HSF-1 act,Wnt bcat act,SMARCA2 act,HSF1 inhib,MITF act
Cc1c(Cl)cccc1NC(=O)Nc1cnccn1,.,-72,-1,2,-64*,-6
CC(=O)N(C)c1ccc(N=NC2C(=O)N(C(N)=S)N=C2C)cc1 (stereo not given),2,41,52*,2,29,29
Cc1c(C(=O)Nc2cccnc2Cl)oc2ccccc12,48*,43,24,3,30,51
C[C@@H]1CN([C@H](C)CO)C(=O)c2cc(NC(=O)Cn3cnnn3)ccc2O[C@@H]1CN(C)Cc1ccc2c(c1)OCO2,-8,.,.,.,.,.
O=c1[nH]n(CC2COC3(CCCCC3)O2)c(=O)c2ccccc12 (stereo not given),27,63*,4,-1,39,52
CC(C)NC(=O)Nc1ccc2c(c1)C(=O)N([C@H](C)CO)C[C@H](C)[C@@H](CN(C)Cc1ccc(-c3ccccc3)cc1)O2,2,.,.,.,.,.
Cn1/c(=N/NC(=O)c2ccccc2Br)sc2ccccc21,.,12,51*,4,18,48
C[C@@H]1CN([C@H](C)CO)C(=O)Cc2cc(NC(=O)CCCCCC(=O)Nc3ccccc3N)ccc2O[C@H]1CN(C)S(C)(=O)=O,10,.,.,.,.,.
O=C(Nc1ccc2c(c1)OCO2)c1noc2c1CCCC2,-3,22,38*,1,6,8
COc1ccc(Nc2nc(C)c3ccccc3n2)cc1,75*,16,.,1,6,60
O=C(CN1C(=O)NC2(CCCc3ccccc32)C1=O)Nc1cccc(S(=O)(=O)N2CCCCC2)c1 (stereo not given),.,58*,-3,-4,24,-2
CCOC(=O)Cn1nnc(-c2cccc(OC)c2)n1,8,67*,3,3,24,7
COc1ccc(OC)c(NC(=O)NCCc2cccc(Cl)c2)c1,.,-7,60*,-1,7,-4
COc1ccc(C2Nc3ccccc3C(=O)N2Cc2ccco2)cc1COc1ccccc1F (stereo not given),.,76*,.,0,36,-7
Cc1ccc2[nH]cc(C(=O)NCc3cccs3)c(=O)c2c1,10,-7,-2,4,-1,-5
CO[C@@H]1CN(C)C(=O)c2ccc(NC(=O)C3CC3)cc2OC[C@@H](C)N(C(=O)CN(C)C)C[C@@H]1C,4,.,.,.,.,.
O=C(Nc1ccc(C(F)(F)F)cc1)N[C@H]1C=C[C@H](CC(=O)N2CCCCC2)O[C@H]1CO,-3,.,.,.,.,.
Cc1ccc2cccnc2c1NC(=S)NC(=O)c1ccccc1,-12,137*,.,2,122,6
O=C(C[C@H]1C=C[C@@H](NC(=O)CN2CCOCC2)[C@H](CO)O1)NCc1cccc(F)c1,-2,.,.,.,.,.
O=C(/C=C/c1cccc([N+](=O)[O-])c1)NC(=S)Nc1cccc(NC(=O)c2ccccc2Cl)c1,12,61*,-2,2,38,-15
CCOc1ccc(NS(=O)(=O)c2ccc(C(=O)N(C)CC(=O)Nc3ccc(C)cc3)cc2)cc1,.,59*,-1,1,30,-11
